Measurements taken from PubChem BioAssay (EPA / NIEHS).
Records with an inconclusive call do not appear. Activity calls are given as the source filed them. Rule for the calls, unless noted: active = hit-call score of the fitted dose curve at least 0.9, where 1 is the maximum; inconclusive = response in the unintended direction; inactive = score below 0.9.

Experiments:
[1] = read-out: ABC Transporter (ABCB11), ABCB11 (gene 8647); assay: CLD_ABCB11_6hr: CellzDirect (CLD) Gene Expression Assay for ABC Transporter (ABCB11) at 6 hours (AID 2283675);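 note: hits raise ABCB11 mRNA level so AC50 marks induction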
Outline: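 Human primary hepatocytes (two donor preparations) given fresh chemical daily at multiple concentrations, vehicle 0.2% DMSO. ABCB11 mRNA induction measured 6 h after dosing by qNPA chemiluminescence versus DMSO; cytotoxicity annotated from morphology.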

[2] = CLD_ACTIN_6hr: CellzDirect (CLD) Gene Expression Assay for Baseline Control (Actin) at 6 hours (AID 2283676);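 note: active means increased actin mRNA relative to DMSO vehicle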
Outline: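 Primary human hepatocytes dosed with fresh chemical solutions (vehicle 0.2% DMSO), harvested at 6 h. Actin mRNA quantified by quantitative nuclease protection assay with chemiluminescent read-out, as background control relative to DMSO.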

[3] = read-out: Cytochrome P450 2B6 (Homo sapiens) (UniProt P20813); assay: CLD_CYP2B6_6hr: CellzDirect (CLD) Gene Expression Assay for xenobiotic metabolism (CYP2B6) at 6 hours (AID 2283677);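 note: actives raise CYP2B6 transcript above DMSO baseline so AC50 marks an inducer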
Outline: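 Primary human hepatocytes dosed with chemicals at multiple concentrations, vehicle 0.2% DMSO; CYP2B6 mRNA induction measured 6 h after dosing by quantitative nuclease protection assay with chemiluminescence, gain of signal fitted relative to DMSO.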

[4] = CCTE_Padilla_ZF_144hpf_TERATOSCORE: (Legacy) CCTE's 144 Hour Post-fertilization zebrafish Assay Teratoscore, Padilla Lab (AID 2283679; active = hit-call score of the fitted dose curve at least 0.9, where 1 is the maximum; inactive = score below 0.9;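 for AC50: zebrafish embryos with chorions exposed by immersion from 6-8 hpf to 5 dpf with daily renewal; teratogenicity score from eye scoring of death hatching and malformations at 144 hpf; higher score means more developmental defects relative to DMSO baseline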)
Outline: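 Larvae scored by eye at 144 hpf for death, hatching and malformations after a day in clean Hanks'. Before that, daily-renewed exposure at 80 uM (0.4% DMSO, 26C) from roughly 6-8 hpf through 5 dpf, 4 embryos per chemical.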

[5] = read-out: Glyceraldehyde-3-phosphate dehydrogenase (Homo sapiens) (UniProt P04406); assay: CLD_GAPDH_6hr: CellzDirect (CLD) Gene Expression Assay for Baseline Control (Glyceraldehyde 3-phosphate dehydrogenase) at 6 hours (AID 2283681);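 note: active means increased signal relative to DMSO vehicle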
Outline: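 Primary human hepatocytes from two donor preparations, dosed at multiple concentrations with 0.2% DMSO vehicle; GAPDH mRNA measured 6 h after dosing by chemiluminescent quantitative nuclease protection assay (qNPA) on denatured lysates. Serves as background control; cytotoxicity annotated by morphology.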

[6] = read-out: xenobiotic metabolism (CYP1A2), CYP1A2 (gene 1544); assay: CLD_CYP1A2_24hr: CellzDirect (CLD) Gene Expression Assay for xenobiotic metabolism (CYP1A2) at 24 hours (AID 2283683)
Outline: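 Primary human hepatocytes from two donor preparations dosed daily with multiple concentrations of chemical, 0.2% DMSO vehicle. CYP1A2 mRNA at 24 h quantified by qNPA chemiluminescence; gain of signal analyzed relative to DMSO. Cytotoxicity flagged by phase-contrast morphology.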

[7] = read-out: Cytochrome P450 2B6 (Homo sapiens) (UniProt P20813); assay: CLD_CYP2B6_24hr: CellzDirect (CLD) Gene Expression Assay for xenobiotic metabolism (CYP2B6) at 24 hours (AID 2283686)
Outline: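 Primary human hepatocytes dosed daily for two days with fresh solutions, harvested at 24 hours; mRNA induction quantified by qNPA chemiluminescence, gain of signal vs 0.2% DMSO vehicle. Cytotoxicity annotated from phase-contrast morphology.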

[8] = read-out: alkyl and aryl transferase (GSTA2), GSTA2 (gene 2939); assay: CLD_GSTA2_24hr: CellzDirect (CLD) Gene Expression Assay for alkyl and aryl transferase (GSTA2) at 24 hours (AID 2283693)
Outline: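 Primary human hepatocytes (two donor preparations) dosed daily for two days with chemicals at multiple concentrations (vehicle 0.2% DMSO); GSTA2 mRNA at 24 h measured by qNPA chemiluminescence, gain-of-signal versus DMSO.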

[9] = read-out: Cytochrome P450 3A4 (Homo sapiens) (UniProt P08684); assay: CLD_CYP3A4_6hr: CellzDirect (CLD) Gene Expression Assay for xenobiotic metabolism (CYP3A4) at 6 hours (AID 2283680)
Outline: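 Primary human hepatocytes (two donor preparations) dosed; CYP3A4 mRNA harvested at 6 h and quantified by qNPA chemiluminescence. Gain of signal fitted against 0.2% DMSO vehicle; cytotoxicity flagged by phase-contrast morphology.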

[10] = read-out: ABC Transporter (ABCB1), ABCB1 (gene 5243); assay: CLD_ABCB1_24hr: CellzDirect (CLD) Gene Expression Assay for ABC Transporter (ABCB1) at 24 hours (AID 2283684)
Outline: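 Primary human hepatocytes, two donor preparations, dosed daily with fresh solutions; vehicle 0.2% DMSO; harvested at 24 h. ABCB1 mRNA measured by quantitative nuclease protection assay (chemiluminescence); morphology-based cytotoxicity annotated.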

[11] = read-out: Broad substrate specificity ATP-binding cassette transporter ABCG2 (Homo sapiens) (UniProt Q9UNQ0); assay: CLD_ABCG2_24hr: CellzDirect (CLD) Gene Expression Assay for ABC Transporter (ABCG2) at 24 hours (AID 2283685)
Outline: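 Primary human hepatocytes were dosed daily with ToxCast chemicals at multiple concentrations (vehicle 0.2% DMSO). ABCG2 mRNA was measured at 24 h by qNPA chemiluminescence; induction was scored as gain of signal versus DMSO.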

[12] = read-out: Cytochrome P450 2C9 (Homo sapiens) (UniProt P11712); assay: CLD_CYP2C9_24hr: CellzDirect (CLD) Gene Expression Assay for xenobiotic metabolism (CYP2C9) at 24 hours (AID 2283688)
Outline: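 Primary human hepatocytes from two donor preparations, dosed daily for two days at multiple concentrations; vehicle 0.2% DMSO. CYP2C9 mRNA induction at 24 h measured by qNPA chemiluminescence relative to DMSO; cytotoxicity annotated from morphology.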

[13] = read-out: sulfotransferase (SULT2A), SULT2A1 (gene 6822); assay: CLD_SULT2A_24hr: CellzDirect (CLD) Gene Expression Assay for sulfotransferase (SULT2A) at 24 hours (AID 2283694)
Outline: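 Primary human hepatocytes from two donor preparations were dosed daily with fresh solutions, vehicle 0.2% DMSO. At 24 h, lysates went to quantitative nuclease protection (qNPA) with S1 digestion and chemiluminescent readout. Cytotoxicity was annotated from phase-contrast morphology.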

[14] = read-out: ABC Transporter (ABCB1), ABCB1 (gene 5243); assay: CLD_ABCB1_48hr: CellzDirect (CLD) Gene Expression Assay for ABC Transporter (ABCB1) at 48 hours (AID 2283695)
Outline: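 Primary human hepatocytes from two donor preparations dosed daily on two consecutive days with 0.2% DMSO vehicle. Harvest at 48 h. ABCB1 mRNA quantified by qNPA with chemiluminescence and fitted for gain of signal versus DMSO.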

[15] = read-out: organic anion transporter (SLCO1B1), SLCO1B1 (gene 10599); assay: CLD_SLCO1B1_24hr: CellzDirect (CLD) Gene Expression Assay for organic anion transporter (SLCO1B1) at 24 hours (AID 2283690)
Outline: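 Primary human hepatocytes (two donor preparations) dosed daily for two days with chemicals at multiple concentrations, 0.2% DMSO vehicle. SLCO1B1 mRNA at 24 h measured by qNPA chemiluminescence; induction fitted relative to DMSO.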

[16] = read-out: Cytochrome P450 2C19 (Homo sapiens) (UniProt P33261); assay: CLD_CYP2C19_6hr: CellzDirect (CLD) Gene Expression Assay for xenobiotic metabolism (CYP2C19) at 6 hours (AID 2283678)
Outline: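 Primary human hepatocytes from two donor preparations were dosed daily, with 0.2% DMSO as vehicle, and harvested 6 h after dosing. CYP2C19 mRNA induction was measured by qNPA chemiluminescence and fitted as gain of signal against DMSO.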

[17] = read-out: HMG-CoA synthase (HMGCS2), HMGCS2 (gene 3158); assay: CLD_HMGCS2_6hr: CellzDirect (CLD) Gene Expression Assay for HMG-CoA synthase (HMGCS2) at 6 hours (AID 2283682);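 note: actives raise HMGCS2 transcript above the 0.2% DMSO vehicle baseline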
Outline: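 Primary human hepatocytes dosed daily with fresh chemical, 0.2% DMSO vehicle; HMGCS2 mRNA measured at 6 h by qNPA chemiluminescence. Gain of signal fitted against DMSO; cytotoxicity flagged from phase-contrast morphology.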

Measured: AC50

Glyceraldehyde-3-phosphate dehydrogenase (Homo sapiens), sequence (P04406 whole entry, looked up): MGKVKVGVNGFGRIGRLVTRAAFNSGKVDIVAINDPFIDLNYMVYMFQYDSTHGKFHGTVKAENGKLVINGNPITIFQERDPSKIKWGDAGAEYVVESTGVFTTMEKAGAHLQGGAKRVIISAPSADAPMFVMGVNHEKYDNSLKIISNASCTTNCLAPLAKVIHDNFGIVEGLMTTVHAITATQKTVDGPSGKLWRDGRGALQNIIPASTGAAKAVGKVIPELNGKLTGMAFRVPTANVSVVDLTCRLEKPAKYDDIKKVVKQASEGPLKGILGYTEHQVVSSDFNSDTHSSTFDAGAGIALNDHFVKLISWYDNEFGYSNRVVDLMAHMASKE
Broad substrate specificity ATP-binding cassette transporter ABCG2 (Homo sapiens), sequence (Q9UNQ0 whole entry, looked up): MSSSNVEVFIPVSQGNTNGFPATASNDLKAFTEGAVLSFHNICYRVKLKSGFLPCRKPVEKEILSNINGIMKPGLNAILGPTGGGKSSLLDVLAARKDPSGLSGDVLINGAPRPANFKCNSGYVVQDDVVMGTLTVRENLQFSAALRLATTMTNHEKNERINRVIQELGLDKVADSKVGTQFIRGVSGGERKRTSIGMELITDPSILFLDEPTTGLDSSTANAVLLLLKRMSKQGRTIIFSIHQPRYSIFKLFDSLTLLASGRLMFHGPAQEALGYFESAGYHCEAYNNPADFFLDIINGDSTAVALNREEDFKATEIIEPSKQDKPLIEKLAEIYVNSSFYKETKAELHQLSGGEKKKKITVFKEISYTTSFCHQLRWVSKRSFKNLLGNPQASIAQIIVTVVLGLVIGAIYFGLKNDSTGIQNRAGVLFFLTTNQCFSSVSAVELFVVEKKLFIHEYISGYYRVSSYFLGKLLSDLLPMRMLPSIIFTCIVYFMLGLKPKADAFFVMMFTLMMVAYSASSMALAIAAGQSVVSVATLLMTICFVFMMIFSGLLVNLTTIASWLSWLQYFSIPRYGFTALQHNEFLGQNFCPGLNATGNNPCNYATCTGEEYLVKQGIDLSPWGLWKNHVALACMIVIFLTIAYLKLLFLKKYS
Cytochrome P450 2C19 (Homo sapiens), sequence (P33261 whole entry, looked up): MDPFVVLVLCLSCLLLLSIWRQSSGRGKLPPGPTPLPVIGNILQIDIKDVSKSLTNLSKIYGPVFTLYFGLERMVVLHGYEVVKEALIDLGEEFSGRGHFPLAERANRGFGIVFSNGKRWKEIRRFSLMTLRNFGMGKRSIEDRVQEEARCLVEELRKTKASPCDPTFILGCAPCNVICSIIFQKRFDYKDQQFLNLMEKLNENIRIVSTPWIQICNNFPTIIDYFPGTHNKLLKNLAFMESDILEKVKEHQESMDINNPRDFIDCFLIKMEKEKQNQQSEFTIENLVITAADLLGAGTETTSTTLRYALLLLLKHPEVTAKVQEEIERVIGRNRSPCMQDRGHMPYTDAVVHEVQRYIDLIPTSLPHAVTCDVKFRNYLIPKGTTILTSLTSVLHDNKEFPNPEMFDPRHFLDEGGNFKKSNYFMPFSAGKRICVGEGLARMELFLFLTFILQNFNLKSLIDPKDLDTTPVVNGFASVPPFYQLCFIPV
Cytochrome P450 3A4 (Homo sapiens), sequence (P08684 whole entry, looked up): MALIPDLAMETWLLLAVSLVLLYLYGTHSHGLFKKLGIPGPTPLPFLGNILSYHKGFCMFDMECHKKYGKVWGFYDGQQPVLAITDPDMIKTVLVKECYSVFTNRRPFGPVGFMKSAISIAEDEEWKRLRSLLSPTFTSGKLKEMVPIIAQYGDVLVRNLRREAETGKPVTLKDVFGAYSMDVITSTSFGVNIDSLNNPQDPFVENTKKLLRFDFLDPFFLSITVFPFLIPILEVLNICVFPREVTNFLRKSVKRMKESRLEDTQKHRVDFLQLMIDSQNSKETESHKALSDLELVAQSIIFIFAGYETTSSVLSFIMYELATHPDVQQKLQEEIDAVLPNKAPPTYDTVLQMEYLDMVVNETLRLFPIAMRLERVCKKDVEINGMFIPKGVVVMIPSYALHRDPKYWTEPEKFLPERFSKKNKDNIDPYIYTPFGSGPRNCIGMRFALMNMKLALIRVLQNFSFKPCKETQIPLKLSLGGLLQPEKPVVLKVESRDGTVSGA

COC(=O)N(C(=O)N1CO[C@@]2(C(=O)OC)Cc3cc(Cl)ccc3C2=N1)c1ccc(OC(F)(F)F)cc1
active: [3] 2090 nM | [4] 1570 nM | [6] 1280 nM | [7] 1900 nM
inactive: [1] | [2] | [5] | [8]

COP(=S)(OC)SCn1nnc2ccccc2c1=O
active: [3] 448 nM | [4] 15200 nM | [9] 975 nM | [6] 2270 nM | [7] 4460 nM
not listed: [15] | [16] | [17]
inactive: all other assays above

CC(C)N1C(=O)N(c2ccccc2)CSC1=NC(C)(C)C
inactive: [1] | [2] | [6] | [11] | [12] | [15]
active: [3] 7110 nM | [4] 1480 nM | [7] 4230 nM

Clc1cccc(C(Cl)(Cl)Cl)n1
active: [3] 1900 nM | [7] 325 nM
not listed: [9] | [10] | [13] | [14]
inactive: all other assays above
